Hits are enriched below; roughly 1.3% of the tested compounds scored in any of these assays.
SRC1 inh: inhibitors of human steroid receptor coactivator 1 (SRC1) | inhibition, % at 3.6 µM | 360,000 tested, 0.12% active | AID 588354 | Q15788 | HEK293 GAL4-SRC1 luciferase reporter, luminescence;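 active = inhibition above the campaign mean plus 3 SD, with each screening campaign given its own cutoff, cut at about 60% in these data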;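 also: 0% = DMSO treated cells and 100% = gossypol at 36 µM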
LRH-1 inv ag: inverse agonists of human LRH-1 (NR5A2). O00482. HEK293T StAR-luciferase reporter, LRH-1 transfected, 24 h. inhibition, % at 3.6 µM. 360,000 tested, 0.13% active;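 active = inhibition above the mean inhibition of all tested compounds plus 3 SD, cut at about 73% in these data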;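 also: 0% = DMSO wells and 100% = reporter-only cells lacking LRH-1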
Gli-Sufu block: blocks Gli-Sufu signaling in a luciferase reporter | Sufu-KO-LIGHT fibroblasts, Gli luciferase reporter luminescence | inhibition, % at 5 µM | 340,000 tested, 0.74% active | AID 588413;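 active = inhibition above about 55%, limit read from the data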;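 also: 0% = DMSO-treated cells and 100% = wells with medium but no cells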
NCOA3 inh: inhibitors of human steroid receptor coactivator 3 (SRC3); HEK293 GAL4-SRC3 luciferase reporter, luminescence; inhibition, % at 3.6 µM; 360,000 tested, 0.17% active;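 active = inhibition above a per-campaign cutoff, the mean of all compounds plus 3 SD, cut at about 60% in these data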;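 also: 0% = DMSO-treated cells and 100% = gossypol-treated cells at 36 µM; higher means less SRC3-driven luciferase light from the GAL4 reporter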
NCOA2 inhibitor: inhibits human steroid receptor coactivator 2; inhibition, % at 9 µM; AID 651957; 370,000 tested, 0.17% active; Q15596; HEK293 GAL4-SRC2 luciferase reporter, luminescence;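 active = inhibition above the mean inhibition of all tested compounds plus 3 SD, set per campaign, cut at about 52% in these data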;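 also: 0% = DMSO treated cells and 100% = cells given Gossypol at 36 µM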
NR2F2 inh: blocks human COUP-TFII nuclear receptor. P24468. HEK293T NGFI-A luciferase reporter, luminescence. inhibition, % at 8.6 µM. 370,000 tested, 0.7% active. AID 686940;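 active = inhibition above a per-plate cutoff, mean inhibition of test wells between control levels plus 3 SD, cut at about 38% in these data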;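 also: cells cotransfected with COUP-TFII expression vector driving the NGFI-A reporter; 0% = median of COUP-TF2 test wells and 100% = reporter-only cells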
Target sequence (P24468 whole entry, looked up): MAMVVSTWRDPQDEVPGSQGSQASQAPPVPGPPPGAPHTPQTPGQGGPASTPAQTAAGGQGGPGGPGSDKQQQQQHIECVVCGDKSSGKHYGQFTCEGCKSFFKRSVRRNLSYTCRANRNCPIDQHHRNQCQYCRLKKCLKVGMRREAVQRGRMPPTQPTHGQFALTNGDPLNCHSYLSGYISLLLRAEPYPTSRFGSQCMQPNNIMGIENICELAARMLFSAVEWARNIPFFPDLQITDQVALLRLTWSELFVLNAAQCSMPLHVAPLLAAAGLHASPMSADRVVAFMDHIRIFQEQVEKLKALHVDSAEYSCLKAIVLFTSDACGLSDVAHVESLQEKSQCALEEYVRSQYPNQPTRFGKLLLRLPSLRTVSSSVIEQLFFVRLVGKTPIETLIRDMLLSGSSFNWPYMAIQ
Gal4-VP16 ctr: inhibits VP16 reporter, flagging COUP-TFII antagonist hits; 2,500 tested, 25% active; inhibition, % at 8.5 µM; HEK293 Gal4-VP16 luciferase reporter, luminescence; shares compounds with NR2F2 inh; in the data active = inhibition above about 13%
NR2F2 inh conf: confirmation of human COUP-TFII (NR2F2) inhibitors | shares compounds with NR2F2 inh | HEK293 NGFI-A luciferase reporter, luminescence | inhibition, % at 8.5 µM | 2,500 tested, 45% active | AID 687008;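 active = mean inhibition over three repeats above a set limit taken from the earlier primary screen, cut at about 38% in these data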;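 also: 100% = cells given the luciferase reporter alone without the COUP-TF2 vector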
An asterisk follows results filed as active; x = no result shown; ! = not confirmed by another sample.

SMILES	SRC1 inh	LRH-1 inv ag	Gli-Sufu block	NCOA3 inh	NCOA2 inhibitor	NR2F2 inh	Gal4-VP16 ctr	NR2F2 inh conf
CCNc1nc(-c2sc(NC(=O)C(C)(C)C)nc2C)c(-n2cc(-c3ccccc3)nn2)s1	x	60.7	x	x	12.8	66.0*	2.2	41.0*
Cc1cc(N2CCN(C/C=C/c3ccccc3)CC2)n2ncnc2n1	-1.8	20.9	43.3	24.1	-22.0	39.8*	-4.0	14.9
Cc1cc(-c2nnc(SCC(=O)Nc3cccc4ccccc34)n2N)n[nH]1	x	x	x	x	-15.9	-11.7	x	x
CC(C)(C)c1ccc(-c2noc(CCC(N)=O)n2)cc1	51.3	76.3*	75.8*	59.1	83.2*	84.9*	72.4*	88.3*
CC1(C)CC(=O)c2sc(N3CCCCC3)nc2C1	-71.9	-64.2	8.4	-118.7	-41.0	-10.6	x	x
COc1cccc(NC(=O)Nc2nc3ncccn3c2-c2ccc(C)cc2)c1	x	x	x	x	-42.9	-32.0	x	x
Cc1c(NC(=O)C2CCCN(S(=O)(=O)c3ccc(C(C)(C)C)cc3)C2)c(=O)n(-c2ccccc2)n1C (stereo not drawn)	x	x	x	x	4.8	17.7	x	x
CCOc1ccc(-c2nc(CSCC(=O)N3CCN(c4cccc(OC)c4)CC3)c(C)o2)cc1	13.4	27.8	8.1	17.9	58.8*	66.4*	16.6*	44.4*
O=C(CCCCCN1C(=O)c2ccccc2C1=O)Nc1ccccc1	-5.3	4.7	-4.8	2.9	5.8	10.4	x	x
COc1cc(NC(=O)Cn2c(C)cc3ccccc3c2=O)cc(OC)c1OC	11.4	15.1	2.2	-44.5	-23.3	-18.2	x	x
COC(=O)[C@]12C[C@H](CC(=O)NCc3ccc(OC)c(OC)c3)C(=O)N(Cc3ccc(Cl)cc3Cl)C1=C[C@H](COCc1ccccc1)O[C@@H]2C	x	x	x	x	-30.9	22.1	x	x
Cc1cc2nc(C3CCCN(C(=S)Nc4ccccc4C)C3)[nH]c2cc1C (stereo not drawn)	13.9	14.7	-1.6	6.7	21.2	45.1*	-33.9	-7.3
O=C(CNC(=O)c1sc2ccccc2c1Cl)OCc1ccccc1	-5.6	-39.0	-5.3	4.5	-3.9	9.5	x	x
COC(=O)c1ccc(S(=O)(=O)N2CCCN(Cc3cccc(Br)c3F)CC2)n1C	11.9	24.3	9.5	15.6	27.7	54.8*	-5.0	11.1
CN1/C(=C\C(=O)C(F)F)C(C)(C)c2ccccc21	-0.7	4.3	17.3	17.5	-27.4	1.3	x	x
O=C(CCc1ccccc1)N[C@H]1[C@H](OCc2ccccc2)CCC[C@@]12C(=O)N(Cc1ccccc1)c1ccc(-c3ccccn3)cc12	x	x	x	x	7.3	-5.4	x	x
CN(CC(=O)Nc1ccc(Cl)c(C(F)(F)F)c1)C(=O)Cc1n[nH]c(=O)c2ccccc12	-12.6	-22.3	11.2	15.6	27.7	45.8*	-4.9	10.2
NCCCCCc1nnc(SCc2ccccc2Cl)o1	-4.8	17.4	21.3	17.9	58.7*	55.5*	41.8*	30.9
CC(C)(C)c1ccc(-c2nnc(SCC(=O)Nc3cccc4ccccc34)n2Cc2ccco2)cc1	x	x	x	x	-11.2	37.8*	4.3	11.1
CC(NCc1ccco1)C(=O)N1CCN(Cc2ccccc2F)CC1 (stereo not drawn)	x	x	x	x	-0.4	-3.8	x	x
CCCN(CC1CC1)C(=O)CN1C(=O)C2CCCCN2C(=O)c2ccccc21 (stereo not drawn)	x	x	x	x	-17.7	4.5	x	x
CCN1/C(=C/c2ccc3cc(C)ccc3[n+]2C)Sc2ccc3sccc3c21	15.6	38.8	86.3*	32.9	-41.9	38.1*	5.3	12.0
Cc1ccc(Cn2cc(CN3[C@H](CC(C)C)COc4cc(Br)ccc4S3(=O)=O)nn2)cc1	x	x	x	x	-6.1	4.7	x	x
CC(C)C(=O)N1CCN(c2ccc(NC(=O)COc3ccccc3[N+](=O)[O-])cc2)CC1	23.2	2.1	29.5	49.2	24.8	49.8*	-2.2	27.7
O=C1C(Nc2cccc(O)c2)=C(N2CCCCC2)C(=O)c2ccccc21	-4.8	15.8	22.8	-24.2	-4.2	-8.8	x	x
SMILES	SRC1 inh	LRH-1 inv ag	Gli-Sufu block	NCOA3 inh	NCOA2 inhibitor	NR2F2 inh	Gal4-VP16 ctr	NR2F2 inh conf
O=C(Nc1ccc(Cl)c(S(=O)(=O)N2CCOCC2)c1)c1ccc(Cl)nc1	17.6	12.7	9.7	-0.3	-2.4	44.1*	3.3	16.0
COc1cccc(N2CCN(c3ncnc4c3[nH]c3ccc(F)cc34)CC2C)c1 (stereo not drawn)	84.7*	89.2*	91.2*	87.3*	81.3*	90.8*	92.3*	108.5*
CCOC(=O)c1ccc(NC(=O)c2ccc(CN3CCOCC3)cc2)cc1	10.9	24.7	-14.0	32.1	16.7	49.5*	-4.5	38.2*
CC(/C=N\NC(=O)CSc1nnc(-c2ccc(Br)cc2)n1-c1ccccc1)=C\c1ccco1	x	x	x	x	-24.8	18.5	x	x
Cc1cc(CSc2ccccc2)ccc1NC(=O)c1ccc(CN2CCOCC2)cc1	32.5	40.1	40.1	29.7	5.4	63.3*	3.0	60.5*
O=C(NC1CCCCN(Cc2ccc(Cl)cc2)C1=O)c1cc(-c2ccccc2)no1 (stereo not drawn)	x	x	x	x	-2.6	11.3	x	x
Cc1ccc(C)c(S(=O)(=O)NCc2ccncc2)c1	1.1	11.4	20.0	11.3	28.4	42.8*	-2.6	16.6
Clc1ccc(/C=N/N2CCN(Cc3ccccc3Cl)CC2)cc1	-11.0	19.3	6.1	11.2	7.4	11.4	x	x
COc1cc(CC2COC(=O)C2(O)Cc2ccc(O)c(OC)c2)ccc1O (stereo not drawn)	19.4	21.6	17.4	20.4	3.4	52.5*	-2.4	25.3
O=c1[nH]cnc2c1ncn2C1OC(CO)C(O)C1O (stereo not drawn)	4.5	-8.9	3.7	9.5	3.8	3.7	x	x
Cc1c(Cl)cccc1NC(=O)N1CCCN(c2nc(-c3ccccc3)ns2)CC1	14.0	23.4	14.1	30.0	13.5	56.8*	8.5	50.9*
Cc1nc2c(-c3ccc(F)cc3)cnn2c(N)c1-c1ccccc1	70.3*	62.6	40.9	70.8*	69.9*	82.0*	32.2*	81.7*
CCOC(=O)C1=C(C)OC(N)=C(C#N)C1c1cc2cc(C)ccc2nc1N1CCCCC1 (stereo not drawn)	-13.6	3.8	-10.2	-16.2	-32.2	-1.6	x	x
CCCOC(=O)c1ccc(OCC(O)Cn2c(C)nc3ccccc32)cc1 (stereo not drawn)	16.2	22.6	28.5	10.1	22.0	39.2*	-42.6	30.2
c1ccc2c(c1)CCN(c1ncnc3c1[nH]c1ccccc13)C2	22.8	46.2	78.6*	31.8	36.1	70.9*	3.5	75.7*
COC(=O)c1ccc(CSc2nnc(CS(=O)Cc3ccc(Br)cc3)n2-c2ccccc2)cc1 (stereo not drawn)	-4.0	18.7	28.8	11.3	16.4	39.3*	0.5	14.6
CCc1nnc(NC(=O)c2cc(-c3ccccn3)nc3ccccc23)s1	-3.8	-22.9	-1.4	-5.1	-8.9	-3.5	x	x
COc1ccc(C(CCOC(=O)Oc2ccccc2)c2cc(OC)c(OC)c(OC)c2)cc1 (stereo not drawn)	x	x	x	x	-1.3	-10.1	x	x
